Results on 40 compounds are retold here after PubChem BioAssay (NCI).

Each structure is given as a SMILES string. Compounds without any hit were thinned out: in the full panel of roughly 83,000, 20% have a hit.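 Plates (96-well) were seeded with cells, treated with compound at one concentration, and incubated for 48 hours before percent growth was determined.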 Calls of active or inactive are those of the source.

The subject of this experiment is BT-549 breast. As to the kind of experiment: NCI-60 one-dose screen, 48 h (100 = growth as untreated, 0 = no growth, -100 = all killed). The note with it: 10 µM. The procedure:
Growth inhibition of the BT-549 human tumor cell line is measured as a screen for anti-cancer activity. Cells are grown in 96 well plates and exposed to the test compound for 48 hours. Compounds are tested at a single concentration, which is 10^-5 M for most compounds. The reported endpoint is percent growth (GI% or GIPRCNT), where numbers from 0 - 100% represent growth inhibition, and numbers from -100% - 0 represent cell death. For example, a value of 40 represents 60% growth inhibition. A value of 0 means no net growth occurred over the course of the experiment. A value of -40 indicates 40% of cells at the beginning of the experiment died by the end of the experiment. A value of -100 means all cells are dead at the end of the experiment.
NCI-60 Human Tumor Cell Lines Screen was performed using the standard one-dose NCI protocol, which is described in more detail at https://dtp.cancer.gov/discovery_development/nci-60/default.htm.
Compounds with GIPRCNT values below 10 were considered active. Activity score was based on GIPRCNT using the following formula: […]
Score is 0 for GIPRCNT values of 100 or above, 50 for GIPRCNT values of 0, and 100 for GIPRCNT values of -100.
In the case of `CC(=O)OCC(=O)[C@@]1(O)CC[C@H]2[C@@H]3CC[C@@H]4C[C@H](O)CC[C@]4(C)[C@H]3C(=O)C[C@@]21C`, the growth was 102% (inactive).

`CSC[C@H](NC(=O)COc1cccc2cnccc12)C(=O)NC(Cc1ccccc1)C(O)C(=O)N1CSC[C@H]1C(=O)NC(C)(C)C` (stereo not given in full): the growth is 105% (inactive).

As for `NCCCN`, the growth is 106% (inactive).

On to `O=C1C[C@H](c2ccccc2)[C@H](c2ccccc2)C1`, for which the growth was 93.7% (inactive).

Regarding `O=C(O)/C=C/C(=O)NCc1ccccc1`, the growth was 104% (inactive).

Regarding `O=[N+]([O-])c1ccc(N=Nc2ccccc2)cc1`, the growth was 87.2% (inactive).

For the compound `Oc1ccc2c(c1)OCC1(O)Cc3cc(O)c(O)cc3C21` (stereo not given), the growth is 88.9% (inactive).

Regarding `O=C1Cc2ccccc2C(=O)O1`, the growth was 101% (inactive).

As to `Cc1cc2ccccc2c(O)c1C#N`, the growth is 97.6% (inactive).

For the compound `O=S(=O)(O)c1ccc(O)c2ccccc12`, the growth was 91.6% (inactive).

Regarding `N#CCc1ccc([N+](=O)[O-])cc1`, the growth is 102% (inactive).

`COc1cccc(/C=N/NC(=S)NC2CC3CCC2C3)c1O` (stereo not given): the growth is 79.8% (inactive).

`NC(=O)N/N=C\c1ccco1`: the growth was 94.9% (inactive).

As for `O=C(O)COCC(=O)O`, the growth is 122% (inactive).

Regarding `Cc1ccc(S(=O)(=O)O)c(C)c1`, the growth was 109% (inactive).

Regarding `O=c1[nH]c(O)c(/C=C2/C=Nc3ccccc32)[nH]1`, the growth was 107% (inactive).

Turning to `O=C(O)C(Cc1ccccc1)C(=O)O`, the growth is 99.1% (inactive).

For `OCC(O)C(O)C(O)C(O)/C=N/O` (stereo not given), the growth was 91.5% (inactive).

For the compound `CCCCNC(=O)C(=O)NCCCC`, the growth is 98.8% (inactive).

`CCCC(=O)Nc1ccc2c(c1)CN1C(=O)c3ccccc3C1=N2`: the growth is 107% (inactive).

Regarding `CC1OC(Oc2c(-c3ccc(O)c(O)c3)oc3cc(O)cc(O)c3c2=O)C(O)C(O)C1O` (stereo not given), the growth is 109% (inactive).

As for `O=[N+]([O-])c1cccc2nsnc12`, the growth was 106% (inactive).

As for `CC(CN1CCCCC1)NC(=O)c1scnc1-c1ccccc1` (stereo not given), the growth was 101% (inactive).

For the compound `O=C1OC(=O)C2C1C1(Cl)C(Cl)=C(Cl)C2(Cl)C2C(=O)OC(=O)C21` (stereo not given), the growth is 103% (inactive).

Take `CN(C)c1ccc2oc(=O)c3ccccc3c2c1`: the growth is 40.3% (inactive).

On to `NCC(=O)CCC(=O)O`, for which the growth was 110% (inactive).

Take `OCCN1CCOCC1`: the growth is 115% (inactive).

Consider `CCn1c(=O)n(C)c2c(=O)n(C)c(=O)n(C)c21`, for which the growth was 101% (inactive).

Turning to `Cc1cc(C(O)(c2ccc(Nc3ccccc3)cc2)c2ccc(Nc3ccc(S(=O)(=O)O)cc3)cc2)ccc1N` (stereo not given), the growth is 22.6% (inactive).

`Cc1ccc(C)n1-c1ccsc1C(=O)NNC(=O)C(Cl)Cl`: the growth is 112% (inactive).

In the case of `NC(=O)NC(=O)c1ccc(Cl)cc1`, the growth is 99.4% (inactive).

Consider `Brc1cnc2ccccc2c1`, for which the growth was 103% (inactive).

In the case of `N#CSc1cc(S(N)(=O)=O)ccc1N`, the growth was 98.6% (inactive).

On to `COc1cccc(COC(=O)Nc2ccccc2)c1OC`, for which the growth was 107% (inactive).

As for `CCOC(=O)c1coc(C(=O)OCC)c1C(=O)OCC`, the growth is 119% (inactive).

In the case of `N#Cc1ccc(OC(=O)Nc2ccc(Cl)c(Cl)c2)cc1`, the growth is 93.3% (inactive).

Turning to `CC(C)(O)C#CC#CC(C)(C)O`, the growth was 93.7% (inactive).

As to `COc1ccc(C2OC(N)=C(O)C2=O)cc1OC` (stereo not given), the growth is 102% (inactive).

As to `CCCC(C)OCC(=O)O` (stereo not given), the growth was 127% (inactive).

In the case of `O=C(O)c1ccc(S(=O)(=O)O)cc1`, the growth is 121% (inactive).
